Molecules are shown by their SMILES. The whole screen tested about 69,000 compounds, of which about 8,600 (12%) showed an effect of 50% or more. Shown is part of a subset that was picked to be rich in strong results.

The experiment has as its system Plasmodium berghei. Put plainly: Screen against P. berghei liver stage (PbLuc), transformed with Luciferase, at 10uM. The experiment is classed as functional, HepG2. The settings on record: tested at 10 uM.
On to `O=C1COC2(CCN(Cc3ccoc3)CC2)CN1c1ccccc1`, for which the INHIBITION is reported as -23.4%.

As to `O=C(NCc1cncc2c1CCN(CC1CCOC1)C2)c1ccco1` (stereo unspecified), the INHIBITION came out at -46%.

As to `Cc1ccccc1OCCC(=O)N1CCC(c2nncn2C)CC1`, the INHIBITION came to -4.94%.

Turning to `CCN1CCC2(CC1)CC(NCc1ccncc1)c1ccccc1O2` (stereo unspecified), the INHIBITION was 43.9%.

For the compound `CCNC(=O)C1CCCN(c2ccc3ccc(F)cc3n2)C1` (stereo unspecified), the INHIBITION was 20.8%.

Regarding `NCc1cc(NCC(c2ccccn2)N2CCOCC2)ncn1` (stereo unspecified), the INHIBITION was 60.1%.

On to `CCc1ccc(C(=O)NCc2cccc(S(=O)(=O)NC)c2)o1`, for which the INHIBITION is on record as -14%.

Regarding `COCC(NC(=O)c1cc[nH]n1)c1cccc(C(F)(F)F)c1` (stereo unspecified), the INHIBITION is given as 42.6%.

For the compound `Cc1nocc1C(=O)N1CCOC2(COCCN(CC3CC3)C2)C1` (stereo unspecified), the INHIBITION was 1.7%.

With `O=C(NCCSC1CCCC1)c1cc(Cl)ccn1`, the INHIBITION is recorded as -45%.

In the case of `Cc1nc(C)c(C(C)NCc2c(C)nn(C)c2N(C)C)s1` (stereo unspecified), the INHIBITION stood at -15.1%.

On to `Cc1nn(C)c2ncc(CN3CCN(c4ncccn4)CC3)cc12`, for which the INHIBITION was determined as 7.3%.

`CC1CCN(C)c2ccccc2N1C(=O)c1ccc(=O)n(C)c1` (stereo unspecified): the INHIBITION amounted to -3.12%.

As to `N#CCCCOc1cccnc1NC(=O)Cc1ccccc1F`, the INHIBITION is recorded as 65.2%.

As for `CC(NCCn1cccn1)c1ccc(F)cc1F` (stereo unspecified), the INHIBITION is on record as 16.8%.

Consider `COc1cc(OC)c(C2CC(=O)Oc3cc(C)[nH]c(=O)c32)cc1OC` (stereo unspecified), for which the INHIBITION is given as 4.07%.

Turning to `Cc1nn(C)c2nc(N3CCCC3c3nccs3)sc12` (stereo unspecified), the INHIBITION is listed as 49.9%.

Take `Cc1cc(NCCCNc2cccnc2)n2nc(C)c(C)c2n1`: the INHIBITION worked out at 3.945%.

As to `Cc1cc(C(=O)N2CC[C@]3(C[C@@H](OCc4ccccn4)CO3)C2)c(C)o1`, the INHIBITION was 43.9%.

For the compound `O=C1COC2(CCN(c3ncccn3)CC2)CN1`, the INHIBITION is reported as 70%.

Take `Cc1cnn(C2CN(CC(=O)NCCc3ccccc3)C2)c1`: the INHIBITION was 27.4%.

Regarding `Fc1ccccc1Oc1nccnc1C1CCN(C2CCOCC2)CC1`, the INHIBITION is 25.8%.

With `O=C(CCN1CCCO1)NC1CCCN(CC2CCCCC2)C1` (stereo unspecified), the INHIBITION is reported as 50.5%.

Take `O=C(c1cccnc1)N1CCC2(CCN(C(=O)c3ccco3)CC2)C1`: the INHIBITION turned out to be 59.3%.

With `COc1c(C2CCCN2Cc2nc(C)c(C)o2)c(C)nn1C` (stereo unspecified), the INHIBITION came out at 11.2%.

`CCc1ccc(C2CCCN2C(=O)NCC(=O)NCC(C)C)o1` (stereo unspecified): the INHIBITION was determined as 60.4%.

As to `CNC(=O)c1ccc(CN(C(C)C)C(C)C)o1`, the INHIBITION amounted to 47.9%.

As to `CC(C)(C)c1ncc(C(=O)NCc2cccc(C(=O)N3CCCC3)c2)s1`, the INHIBITION was -12.9%.

Consider `NC(=O)c1cnc(NC2CC2)nc1CCNC(=O)Cc1ccccc1`, for which the INHIBITION was determined as -50.3%.

Consider `Cc1ccc(OC2(C(=O)NC(C)Cc3ccsc3)CCNCC2)cc1` (stereo unspecified), for which the INHIBITION is given as -8.75%.

For the compound `CS(=O)(=O)N1CCCCCC1C1CCN(Cc2nc(C3CC3)no2)CC1` (stereo unspecified), the INHIBITION came out at 29.1%.

Turning to `O=C(Nc1ccc2c(c1)OCO2)N1CCN(CCn2ccnc2)CC1`, the INHIBITION is recorded as 6.99%.

Turning to `COC(=O)CNC(=O)c1sc(-c2ccc(Cl)s2)nc1C`, the INHIBITION is recorded as -58%.

Take `Cn1cc(Cl)cc1C(=O)N1CCN(CCc2cccs2)CC1`: the INHIBITION worked out at 23.73%.

For `c1cnnc(NCC2CN(CC3CCOCC3)CCO2)c1` (stereo unspecified), the INHIBITION was determined as -35.7%.

Consider `CCOCc1ncn2c1CN(C(=O)Nc1ccc(CC)cc1)CC2`, for which the INHIBITION came out at -9.26%.

With `Cc1ccccc1C1CCCN1Cc1nc2c(cnn2C)c(=O)[nH]1` (stereo unspecified), the INHIBITION is -52.5%.

Take `CN(C)C(=O)CCS(=O)(=O)Cc1cc(Cl)c2c(c1)OCO2`: the INHIBITION came out at 44.3%.

As to `CCS(=O)(=O)CC(=O)NC(c1ccc(F)cc1)C1CCCC1` (stereo unspecified), the INHIBITION came to 42.6%.

With `CCOc1nc2cnccc2n(CC(=O)NCCc2ccccc2)c1=O`, the INHIBITION is given as 33.9%.

Turning to `CCCc1nc(CNC2(c3nccs3)CCCC2)cs1`, the INHIBITION came to -15.4%.

As for `CCc1cnc(CNC(=O)N2CCCC(c3ncc[nH]3)C2)s1` (stereo unspecified), the INHIBITION is recorded as 40.6%.

On to `CCc1cc(N2CCC(NC3CCOCC3)CC2)nc(N(C)C)n1`, for which the INHIBITION came out at 29.1%.

With `CCOC(=O)CCC(=O)N1CCC(Oc2ccc(C(F)(F)F)cn2)CC1`, the INHIBITION is listed as 32.4%.

Regarding `c1cnc(N2CCC3(CC2)CN(CC2CC2)c2ccccc23)nc1`, the INHIBITION amounted to 83.2%.

As for `Cc1ccc2[nH]c(C(=O)N3CCC4(CC3)C(=O)NCCN4C)nc2c1`, the INHIBITION is 10.4%.

As for `Cc1cnc(N2CC[C@@]3(O)CCCC[C@H]3C2)nc1-c1ccnn1C`, the INHIBITION is reported as 30.4%.

On to `Cn1nc(Cn2cccc2)c2c1CN(Cc1ccoc1)C2`, for which the INHIBITION stood at 24.6%.

For the compound `Cc1ccccc1Oc1ncccc1CNC1CCC1`, the INHIBITION is 28%.

Take `CC(C)n1ncc2cc(NC(=O)N3CCC(N4CCCC4)C3)cnc21` (stereo unspecified): the INHIBITION worked out at 53.3%.

Consider `CS(=O)(=O)N1CCCC12CCCN(C(=O)c1ccnnc1)C2` (stereo unspecified), for which the INHIBITION was 26.4%.

On to `COc1c(C)cnc(CSc2nnc(C)s2)c1C`, for which the INHIBITION was found to be -40.3%.

Turning to `O=C(c1ncccn1)N1CC[C@H]2OCC[C@@]2(COc2ccccn2)C1`, the INHIBITION was -1.15%.

In the case of `COCCN(CC1CC1)c1nc(CCN)nc2sc(C)c(C)c12`, the INHIBITION is listed as 65.3%.

In the case of `CCCn1ccnc1-c1cccc(NC(=O)C2CCCOC2)c1` (stereo unspecified), the INHIBITION was 55%.

Turning to `Cn1cc(C(=O)N2CCCN(c3cccnn3)CC2)c2ccccc21`, the INHIBITION was determined as -0.532%.

The record behind these values is ChEMBL document CHEMBL4513216, “Probing the Open Global Health Chemical Diversity Library for Multistage-Active Starting Points for Next-Generation Antimalarials” (ACS Infect Dis, 2020).
